# According to PubChem BioAssay (NCI):
# The panel holds about 83,000 compounds, 20% with a hit somewhere; the sample as a whole holds those more often.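 For each line, cells grew in 96-well plates with the test compound present at a single concentration for 48 hours.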 Unmarked numbers belong to inactive results. Active and inactive are the calls of the source. The calls were made as follows: active = growth percent below 10; inactive = the rest.
# What was measured:
# Experiment in all cases: NCI-60 one-dose screen, 48 h (100 = growth as untreated, 0 = no growth, -100 = all killed)
# Settings in all cases: 10 µM unless noted
# SK-MEL-2 melanoma = test system: SK-MEL-2 melanoma
# EKVX NSCLC = test system: EKVX NSCLC
# SN12C renal = test system: SN12C renal
# UO-31 renal = test system: UO-31 renal
# TK-10 renal = test system: TK-10 renal
# ACHN renal = test system: ACHN renal
# CAKI-1 renal = test system: CAKI-1 renal
# A498 renal = test system: A498 renal
# CCRF-CEM leukemia = test system: CCRF-CEM leukemia
# MOLT-4 leukemia = test system: MOLT-4 leukemia
# SR leukemia = test system: SR leukemia
# RPMI-8226 leukemia = test system: RPMI-8226 leukemia
# OVCAR-8 ovarian = test system: OVCAR-8 ovarian
# OVCAR-5 ovarian = test system: OVCAR-5 ovarian
# OVCAR-4 ovarian = test system: OVCAR-4 ovarian
# SK-OV-3 ovarian = test system: SK-OV-3 ovarian
# IGROV1 ovarian = test system: IGROV1 ovarian
# OVCAR-3 ovarian = test system: OVCAR-3 ovarian
# HS 578T breast = test system: HS 578T breast
# NCI/ADR-RES ovarian = test system: NCI/ADR-RES ovarian
SMILES,growth (SK-MEL-2 melanoma) [%],growth (EKVX NSCLC) [%],growth (SN12C renal),growth (UO-31 renal) [%],growth (TK-10 renal) [%],growth (ACHN renal) [%],growth (CAKI-1 renal) [%],growth (A498 renal) [%],growth (CCRF-CEM leukemia),growth (MOLT-4 leukemia),growth (SR leukemia),growth (RPMI-8226 leukemia),growth (OVCAR-8 ovarian),growth (OVCAR-5 ovarian) [%],growth (OVCAR-4 ovarian),growth (SK-OV-3 ovarian) [%],growth (IGROV1 ovarian),growth (OVCAR-3 ovarian),growth (HS 578T breast),growth (NCI/ADR-RES ovarian)
CCCCCCCCCCN=C(N)N=C(N)N,75.8,38.8,9.21% (active),43.1,40.8,40.1,43.4,54.9,35.7%,30.8%,37.8%,34.8%,43.5%,64.1,44.9%,52.3,12.1%,41.9%,55%,79.5%
O=S(=O)(NCCNc1nccc(-c2c(-c3ccc(F)c(O)c3)nc3occn23)n1)c1ccccc1,17,81.6,48.8%,35.2,121,33.9,44.1,103,38.5%,47.8%,20.2%,33.7%,53.7%,101,85.8%,68.6,43.9%,77.1%,54.4%,109%
CC[C@@]12C=CCN3CC[C@]4(c5cc(NC(=O)COc6cc(OCC(=O)Nc7cc8c(cc7OC)N(C)[C@H]7[C@@](O)(C(=O)OC)[C@H](OC(C)=O)[C@]9(CC)C=CCN%10CC[C@]87[C@@H]%109)cc7oc(-c8ccccc8)cc(=O)c67)c(OC)cc5N(C)[C@@H]4[C@](O)(C(=O)OC)[C@H]1OC(C)=O)[C@H]32,85.1,56.8,49.4%,75.9,42.8,85.4,46.8,58.6,13.6%,13.1%,10.6%,8.92% (active),28.8%,30.2,28.8%,23.5,-70% (active),-26.8% (active),39.4%,95.5%
NC(=O)c1ccc[n+](CC(=O)N2CCN(c3cc4c(cc3F)c(=O)c(C(=O)O)cn4C3CC3)CC2)c1,95.9,106,58%,74.3,116,84.5,96.9,101,-25.2% (active),26.6%,32.2%,74.3%,92.8%,114,74.8%,117,99.4%,69.4%,91.1%,99.8%
O=C(Nc1ccc2ncnc(Nc3ccc(Oc4cccc(F)c4)c(Cl)c3)c2c1)c1ccc(CN2CCOCC2)cc1,59.1,30.4,39%,20.3,53.6,17.5,24.4,53.9,2.89% (active),-3.45% (active),18.6%,-16.4% (active),6.19% (active),75.5,20.3%,18.5,0.971% (active),23.1%,46.6%,4.15% (active)
COc1ccc(C2=NN(C(C)=O)C(c3cn(Cc4ccc(Cl)cc4)c4ccccc34)C2)cc1 (stereo not drawn),91.1,58.4,72.2%,53.4,82.9,74.5,52.2,72.9,70.7%,67.8%,66.2%,50%,78.3%,79.6,70.1%,90.1,77.5%,78.1%,75.9%,75%
CN1CCN(c2cnc(C(=O)Nc3cc(F)cc4cccnc34)cn2)CC1,94.8,45.5,62.2%,43,69.3,26.5,57.3,75.7,35.6%,23.5%,24.5%,49.2%,63.8%,62.7,8.94% (active),96.9,8.45% (active),9.25% (active),69.2%,56.5%
Clc1ccc(C2CC(c3cccc(Nc4ccncc4)c3)=NN2c2cc(Cl)cc(Cl)c2)cc1 (stereo not drawn),107,74.3,76.3%,71.2,94.8,77.2,55.3,85.6,11.3%,7.7% (active),6.05% (active),43.4%,-7.8% (active),84.4,33.7%,90.7,44.6%,76.9%,78%,68.3%
CC(C)(C)CC(C)(C)Nc1c(-c2ccc3c(c2)OCO3)nc2cnccn12,95.6,80.3,92.8%,63.1,98.3,86.5,69.6,75.6,89.1%,69.4%,73.1%,69.7%,95.1%,91.2,86.9%,92,72.1%,–,88.5%,87.7%
Cc1ccc(-c2c(Br)c(OC(=O)CO[C@@H]3C[C@H](C)CC[C@H]3C(C)C)c(-c3ccc(C)cc3C)c(Br)c2OC(=O)CO[C@H]2C[C@@H](C)CC[C@@H]2C(C)C)c(C)c1,90.2,101,98.9%,87,92.8,104,97,96.1,90%,97.6%,104%,94.3%,89.6%,102,106%,94.9,108%,110%,98.9%,101%
COc1ccc(-c2nc(SCC(C)C)nc(N/N=C(/C)c3ccc(OC)c(OC)c3)c2C#N)cc1,103,89.5,76.1%,54.4,101,90.5,86,67.9,70.3%,55.3%,70.9%,71.3%,93.4%,81.7,86.3%,93.3,78.8%,79.7%,76%,90.2%
COc1cnccc1-c1nc2ccc3[nH]ncc3c2c2c1CCCC2,81.2,18.2,62.4%,29.4,60.7,37.6,18,13.2,16.4%,28.2%,8.78% (active),61.6%,69.1%,74.8,85.9%,41.9,33.4%,84.3%,-1.02% (active),64.2%
FC(F)(F)c1cccc(Oc2ccc(Nc3ncnc4ccc(OCCCN5CCOCC5)cc34)cc2Cl)c1,82.7,32.7,39.6%,21.6,46,23.9,35.6,63.1,-16.4% (active),34.3%,10.4%,32%,56.1%,59.7,43.7%,22.1,12.2%,51.6%,72.4%,49.9%
CCCCCCCCCCCCC1CCC/C=C\CCC(=O)O1 (stereo not drawn),96.2,97.1,105%,90.4,97.7,107,111,117,76.4%,-8.63% (active),71.4%,94%,100%,102,109%,95.3,102%,–,107%,102%
